In general, inhibition refers to the change of the read-out against control, counted positive when it falls.

Inhibition data for 26 molecules are collected here from PubChem BioAssay AID492972 (The Scripps Research Institute Molecular Screening Center, 2010).

Out of some 340,000 compounds screened, about 930 (0.27%) were called active. For the sample, actives were picked, then their nearest neighbours and some compounds at random. A number with no mark means an inactive call.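 Rule for the calls: active = inhibition above the screen-wide average of all tested compounds plus 3 SD (cut at about 25% in these data); inactive = the rest.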

In this experiment the target is Platelet-activating factor acetylhydrolase IB subunit alpha1 (Homo sapiens) (UniProt Q15102). Description: inhibition of PAF acetylhydrolase 1B subunit 3 – biochemical, fluorescence polarization, human, primary screen (AID 492972).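 Note: 0% = enzyme with DMSO only and 100% = wells lacking PAFAH1B3 protein.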 Particulars: recombinant PAFAH1B3, FP-rhodamine probe, at 3.39 µM, stronger effect = higher value. A general note: In fluorescence polarisation assays a small probe gives low polarisation when free and higher when bound to something large.
Platelet-activating factor acetylhydrolase IB subunit alpha1 (Homo sapiens), sequence (Q15102 whole entry, looked up): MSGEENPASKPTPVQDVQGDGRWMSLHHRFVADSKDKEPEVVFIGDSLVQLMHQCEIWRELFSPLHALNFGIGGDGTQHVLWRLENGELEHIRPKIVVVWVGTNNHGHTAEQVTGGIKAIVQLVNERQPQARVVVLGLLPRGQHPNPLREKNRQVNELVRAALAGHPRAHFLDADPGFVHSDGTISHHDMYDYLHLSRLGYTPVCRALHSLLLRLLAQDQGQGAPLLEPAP
Consider `COc1cc(OC)cc(-c2c(C#Cc3ccsc3)c3cc(-c4ccc(SC)cc4)ccc3n2C)c1`, for which the inhibition is 11.8%. To `CC(NC(=O)c1ccccc1)C(=O)Nc1ccccc1` (stereo unspecified) belongs 3.87%; to `O=[N+]([O-])c1ccc(N(CCO)Cc2ccccc2)c([N+](=O)[O-])c1`, 4.36%; to `O=C(N/N=C/c1sc(N2CCCCC2)nc1-c1cccs1)c1cccnc1`, 26.1% (active). Take `CCOc1ccc(S(=O)(=O)n2ccnc2)c2ccccc12`: the inhibition was 4.28%. For the molecule `CCOC(=O)Cc1ncccc1C(=O)Nc1ccc(OC(F)(F)F)cc1`, the inhibition was 4.95%. For the molecule `COc1nc(Oc2ccc(=O)n(C)n2)nc(N(C)C)n1`, the inhibition is 4.35%. To `CC1CCN(CCCn2c(SCC(=O)NC3CCCC3)nc3ccccc3c2=O)CC1` belongs 6.29%; to `CC(C)C(C(=O)NC1CCCCC1)N(CC1CCCO1)C(=O)CNS(=O)(=O)c1ccc(F)cc1` (stereo unspecified), 3.67%. With `CCN(CC(=O)Nc1c(F)cccc1F)C(=O)c1cnc(C)cn1`, the inhibition was -0.64%. As for `CC(C)N(C)C(=O)CCc1nnc(CCc2c[nH]c3ccccc23)o1`, the figure is 1.11%.

For `Cc1ccc(-c2cc(C(=O)NCc3cn(C)nc3C)c3cc(Br)ccc3n2)cc1`, the inhibition was -4.68%.

As for `O=C(Nc1ccc2ccccc2c1)Nc1ccc2snnc2c1`, the inhibition was -10.5%. As for `Oc1cccc(/C=N/Nc2ccc(Cl)nn2)c1O`, the figure is 55.2% (active); as for `COc1ccc(C2=NS(=O)(=O)N(C)C(C(=O)N(C)Cc3ccccc3)=C2)cc1`, 9.43%; as for `CCCS(=O)(=O)N1CCCC(C(=O)NCCN2CCCCC2C)C1` (stereo unspecified), -3.97%.

For `O=C(CN1CCN(C(=O)c2ccco2)CC1)Nc1ccc(Cl)c(C(F)(F)F)c1`, the inhibition is 8.31%.

With `Cc1c2cnn(CC(=O)NCc3ccccn3)c(=O)c2c(C)n1Cc1ccc(Cl)cc1`, the inhibition was 0.23%.

For the molecule `O=C(OCC(=O)N1CCN(c2ccccc2)CC1)c1ccc([N+](=O)[O-])s1`, the inhibition is 53.8% (active). As for `Cc1cccnc1CCNC(=O)C1CCC(=O)N(Cc2cccc(F)c2)C1` (stereo unspecified), the figure is 2.19%; as for `O=C(c1cc2cc(Br)cc(Br)c2oc1=O)N1CCOCC1`, 0.41%; as for `CCN(CC)S(=O)(=O)N1CCC(C(=O)NC(C)CCc2ccccc2)CC1` (stereo unspecified), 9.79%.

`O=C1CSC(=S)N1/N=C/c1ccc(O)c([N+](=O)[O-])c1`: the inhibition is 31.7% (active). To `Cc1cc(NC(=O)CCC(=O)N(CC(=O)NCC2CCCO2)c2ccccc2)no1` (stereo unspecified) belongs -3.62%; to `CC/C(=N\NC(=O)c1c(C)nc2ccccn12)c1ccc(Cl)cc1`, 2.04%; to `CCOC(=O)c1ccn(-c2nc(-c3ccco3)cc(C(F)(F)F)n2)n1`, 1.73%.
